# Experimental data as given in PubChem BioAssay (NCATS).
# Results filed as inconclusive are left out. Calls of active or inactive are those of the source. Calls come from the whole dose curve; as a rule, active = well fitted cell-killing curve with a large enough effect; inconclusive = small, poorly fitted or top-dose-only effect; inactive = flat fitted curve, though single readings scatter.
# Assay: qHTS of pediatric cancer cell lines to identify multiple opportunities for drug repurposing: Primary screen for control Hh wild type fibroblast cells (AID 1347106); note: nearly all actives have a fitted effect of over 55% in size;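 for activity change, negative = cytotoxic: a drop in luminescence marks cytotoxicity and a rise apparent proliferation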
# Details: Hh wild-type fibroblast viability, CellTiter-Glo luminescence, 48 h; series mostly up to 46 µM; activity change, negative = cytotoxic: at the top concentration
# Procedure, shortened: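 Viability after 48 h compound treatment at 37C, 500-1,000 cells/well, read as ATP luminescence with CellTiter-Glo. Primary screens used 11-point (MIPE, 0.78 nM-46 µM) or 8-point (NPC, 0.59 nM-46 µM) final concentrations; follow-up screens used 11-point dilutions.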
# % is set by controls: 0 for no effect and ±100 for the full control effect; potency is the fitted concentration of half-maximal effect.
Compound,"activity change, negative = cytotoxic",Potency
CN1CCN(c2ccc3nc(-c4c(N)c5c(F)cccc5[nH]c4=O)[nH]c3c2)CC1,-23.7% (inactive),–
Clc1cccc(-c2nnnn2Cc2cccnc2)c1Cl,-12% (inactive),–
COc1cc(C(C)C)c2c(c1)S(=O)(=O)N(COc1cc(=O)n3cccc(OCCN4CCCCC4)c3n1)C2=O,6.9% (inactive),–
CC(C)c1noc(N2CCC(COc3ccc(-c4ccc(S(C)(=O)=O)cc4)nc3)CC2)n1,-4.96% (inactive),–
COc1cc2ncn(-c3cc(OCc4ccccc4C(F)(F)F)c(C(N)=O)s3)c2cc1OC,–,18.7 µM (active)
COc1c(N2C[C@@H]3CCCN[C@H]3C2)c(F)cc2c(=O)c(C(=O)O)cn(C3CC3)c12,4.48% (inactive),–
CC[C@H](CO)Nc1nc(NCc2ccccc2)c2ncn(C(C)C)c2n1,-5.28% (inactive),–
Cn1cc(-c2ccncc2)c(-c2ccc(OCc3ccc4ccccc4n3)cc2)n1,16.7% (inactive),–
COC(=O)C[C@](O)(CCCC(C)(C)O)C(=O)O[C@@H]1C(OC)=C[C@]23CCCN2CCc2cc4c(cc2[C@H]13)OCO4,13% (inactive),–
C[C@]12CC[C@H](O)CC1=CCC1C2CC[C@]2(C)C(n3cnc4ccccc43)=CCC12 (some centres undefined),7.05% (inactive),–
Cc1ccc(CN2CCNCC2)cc1NC(=O)CNc1ccc(F)c(F)c1,-0.626% (inactive),–
O=C(O)CO.[NH2-].[NH2-].[Pt+2],0.232% (inactive),–
CCOC(=O)C1=C(C)NC2=C(C(=O)CC(C)(C)C2)C1c1ccc(-c2ccccc2)cc1 (centres undefined),-8.09% (inactive),–
COC(=O)C1=C(C)NC(C)=C(C(=O)OCCN2CCN(C(c3ccccc3)c3ccccc3)CC2)C1c1cccc([N+](=O)[O-])c1 (centres undefined),11.2% (inactive),–
Clc1cccc(-n2nnnc2NCc2ccccc2Oc2ccccn2)c1Cl,-3.14% (inactive),–
CCC[C@H](NC(=O)C(C#N)=Cc1cccc(Br)n1)c1ccccc1,-13.3% (inactive),–
CC(=O)c1c(C)c2cnc(Nc3ccc(N4CCNCC4)cn3)nc2n(C2CCCC2)c1=O,-5.09% (inactive),–
COc1cc2c(Oc3ccc4[nH]c(C)cc4c3F)ncnc2cc1OCCCN1CCCC1,–,26.4 µM (active)
CCc1cc2c(cc1N1CCC(N3CCOCC3)CC1)C(C)(C)c1[nH]c3cc(C#N)ccc3c1C2=O,3.62% (inactive),–
COc1cc2c(Nc3ccc(NC(=O)c4ccccc4)cc3)ncnc2cc1OCCCN1CCOCC1,11.5% (inactive),–

Compound,"activity change, negative = cytotoxic",Potency
Cn1cc(-c2[nH]c3cc(NC(=O)[C@H](N)C4CCCCC4)cc4c3c2C=NNC4=O)cn1,-10% (inactive),–
CC(=O)Nc1sc2c(c1-c1nc3ccccc3s1)CNC2,-9.59% (inactive),–
O=C(Nc1nc2cccc(-c3ccc(CN4CCS(=O)(=O)CC4)cc3)n2n1)C1CC1,-5.11% (inactive),–
C[C@@H]1CN(CC(=O)Nc2ccc3c(c2)Cc2cccc(-c4cc(=O)cc(N5CCOCC5)o4)c2S3)C[C@H](C)O1,27.3% (inactive),–
O=C(c1cncc(Br)c1)N1CCC(N2CCCC2)CC1,7.5% (inactive),–
O=C(O)c1ccc2c(c1)nc(Nc1cccc(Cl)c1)c1ccncc12,-8.11% (inactive),–
N#Cc1c(O)c2c(-c3ccc(-c4ccccc4O)cc3)csc2[nH]c1=O,9.78% (inactive),–
Cc1cccc(C=NNc2cc(N3CCOCC3)nc(OCCc3ccccn3)n2)c1,14% (inactive),–
CCN(CC)CCNC(=O)c1ccc2nc(-c3ccccc3)c(-c3ccc(CN4CCC(n5c(=O)[nH]c6ccccc65)CC4)cc3)nc2c1,–,9.35 µM (active)
O=C(NCCS(=O)(=O)c1ccc(C(F)(F)F)cn1)c1ccc(Cl)cc1,4.22% (inactive),–
Cc1cc(Nc2cc(N3CCN(C)CC3)nc(C=Cc3ccccc3)n2)n[nH]1,–,38.2 µM (active)
CN(C1CCc2c(c3ccccc3n2CC(=O)O)C1)S(=O)(=O)c1ccc(F)cc1 (centres undefined),12.1% (inactive),–
CCCCCN(CCC12CC3CC(CC(C3)C1)C2)C(=O)NCCCc1ccncc1,7.82% (inactive),–
C=C1C(=CC=C2CCCC3(C)[C@@H]([C@H](C)C=CC=CC(O)(CC)CC)CC[C@@H]23)C[C@@H](O)C[C@@H]1O (some centres undefined),5.31% (inactive),–
Clc1ccc2ncc(-c3cccc(NC4CNC4)n3)n2c1,4.76% (inactive),–
COc1cc2ncnc(Nc3ccc(F)c(Cl)c3)c2cc1NC(=O)C=CCN1CCCCC1,14.5% (inactive),–
Cn1c2cc(S(C)=O)sc2c2cnn(Cc3cccc(N)c3)c(=O)c21 (centres undefined),17.5% (inactive),–
COc1cc(C(=O)NS(=O)(=O)c2ccccc2C)ccc1Cc1cn(C)c2ccc(NC(=O)OC3CCCC3)cc12,14% (inactive),–
CCCCN1CCC(CNC(=O)c2c3n(c4ccccc24)CCCO3)CC1,–,1.18 µM (active)
